Hits are enriched below; roughly 3.2% of the tested compounds scored in any of these assays.
BRCA1 expr up – BRCA1 expression activation; MCF7-BRCA1-FFLuc reporter, luminescence, 48 h; response scale: scaled: vehicle 0%, 10 µM genistein 100%; Potency, µM (doses to about 46.1 µM), for the others: top-dose activation, hits mostly activators; 1.1% of 380,000 active; AID 624202; also: potency is read from the fitted curve at half-maximal effect; nearly all actives have a fitted effect of over 80% in size
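48 h compound treatment of MCF7-BRCA1-FFLuc cells (phenol-red free MEM, 37 °C), then 15 min with luciferase substrate and luminescence imaging.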
Nrf2 block – inhibitors of Nrf2 signaling; A549 ARE-Fluc reporter, luciferase luminescence, 18-24 h; Potency, µM (highest dose often 46 µM), for the others: at the top dose activity change, negative = inhibition, actives largely listed as inhibitors; 2.1% of 360,000 active; AID 504444; also: potency is read from the fitted curve at half-maximal effect; % is scaled to controls: 0 for no effect and ±100 for the full control effect; nearly all actives have a fitted effect of over 60% in size
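In this cell-based qHTS, ARE-driven firefly luciferase in A549 cells reports Nrf2 activity; the luminescent signal after BugLite lysis is the measured value, with a prior CellTiter-Fluor read for cell health.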
IL-2 act – activators of IL-2; activation, % (series mostly up to about 46 µM); 0.065% of 360,000 active; AID 652025; IL-2 activation reporter assay, cell-based qHTS; stimulated with anti-CD3/CD4/CD28 beads; in transgenic mouse T cells; in the data active = activation above about 50%; inconclusive = mostly about 30% to 49%; also: 0% is about no effect
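Readout is EGFP and DsRed signal by fluorescent plate cytometry after 18 h at 37 degrees C. Transgenic mouse T cells (750/well) received compound for 60 min before bead stimulation (anti-CD3, anti-CD4, anti-CD28); memory T cells served as non-tolerant control.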
Nrf2 ARE act – Nrf2 pathway activation; AREc32 ARE-luciferase reporter (MCF7-derived line), luminescence, 24 h; Potency, µM (top dose mostly 46.1 µM), for the others: at the highest dose activation, hits mostly activators; 0.31% of 410,000 active; AID 624171; also: potency is read from the fitted curve at half-maximal effect; % of control where 0% means no effect; nearly all actives have a fitted effect of over 65% in size
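ARE activation measured as luciferase luminescence (Steady-Glo, 30 min RT) in AREc32_Fluc cells after 24 hr compound exposure at 37 deg C, 5% CO2; cells seeded overnight at 1000/well in OPTI-MEM, 5% FBS.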
A549 viability – kills or reduces viability of A549 cells in Nrf2 counter-screen; AID 504648; A549 ARE-Fluc cells, CellTiter-Fluor viability, 18-24 h; Potency, µM (series often up to 46 µM), inactives show at the highest dose activity change, negative = cytotoxicity, most hits filed as inhibitors; 0.16% of 390,000 active; also: potency is read from the fitted curve at half-maximal effect; % is scaled to controls: 0 for no effect and ±100 for the full control effect
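A549 ARE-Fluc cells in 5% FBS OPTI-MEM, 5000 cells/well, rested 2 h then exposed to compounds in concentration-response for 18-24 h at 37 °C. Viability by CellTiter-Fluor fluorescence (Ex 405/Em 525) after 30 min; luciferase luminescence (BugLite, 15 min, RT) read afterwards.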
p53 reactivator – restores transcriptional activity of mutant p53. H1299 p53-A138V BP100-luciferase reporter, luminescence, 24 h. Potency, µM (series often up to 92.2 µM), inactives show top-dose activity change, positive = activation, most hits filed as activators. 0.063% of 320,000 active. AID 504706; also: potency is read from the fitted curve at half-maximal effect; % of control where 0% means no effect; nearly all actives have a fitted effect of over 45% in size
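H1299 (p53-null), stable ts p53-A138V + BP100-Luc; 1000 cells/well, Opti-MEM/10% FBS; cpd 4 pt, 1:5; 24 h, 37 deg C, 5% CO2; detection reagent 10 min RT; luminescence.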
* marks the source's active call; other numbers are inactive results; ? = inconclusive; / = no result shown; [ ] = another dose, or the depositor's remark. Unless noted, calls follow the shape of the dose curve; as a rule, active = well fitted curve in the direction sought with a large enough effect; inconclusive = small, poorly fitted or top-dose-only effect, or another doubt; inactive = no such curve, though single readings can be large; an effect the other way counts as inactive or inconclusive.

SMILES | BRCA1 expr up | Nrf2 block | IL-2 act | Nrf2 ARE act | A549 viability | p53 reactivator
C=CCNc1ncnc2c1[nH]c1ccccc12 | -23.0% | ? | -0.1 | 26.5% | -12.7% | 3.0%
CCOc1cccc(/C=C2\NC(=S)N(c3ccccc3)C2=O)c1O | -40.4% | -0.4% | 0.7 | 11.2µM* | -2.8% | ?
Cn1c(=O)c2c(nc(NCc3ccccc3)n2Cc2ccc(F)cc2)n(C)c1=O | / | / | / | / | / | -2.2%
CCc1ccc(CNC(=O)C2CCN(c3nnc(-n4c(C)ccc4C)s3)CC2)cc1 | / | ? | / | 9.9% | -1.5% | /
CCc1ccccc1NC(=O)CSc1ncc(S(=O)(=O)c2ccccc2)c(N)n1 | -8.8% | -10.7% | / | 0.1% | 7.1% | /
COc1ccc(-c2cn3c(n2)sc2cc(C(=O)NCc4ccccc4)ccc23)cc1 | / | 6.8% | / | 5.6% | -6.8% | /
Cc1ccc(-n2c(SCc3ccc(C#N)cc3)nnc2-c2ccccn2)cc1 | -9.8% | -11.7% | 1.3 | -0.9% | -10.2% | 8.5%
CCN1CCN(c2nc(Nc3cccc(OC)c3)nc(N)c2[N+](=O)[O-])CC1 | -33.8% | -6.8% | -2.2 | 2.7% | ? | -0.9%
Cc1ccc(NS(=O)(=O)c2ccc3c(c2)CCCC(=O)N3)cc1C | / | ? | / | / | 6.5% | /
CN1C(=O)CSc2ccc(NC(=O)N3CCN(c4ccccn4)CC3)cc21 | -58.4% | ? | 0.2 | 8.8% | -0.7% | -14.6%
Cc1ccc(C2=Nc3cccnc3C(c3ccccc3)=NN2)cc1 | 6.31µM* | ? | -0.2 | 2.8% | 8.6% | 12.4%
COc1ccc(-c2nc(NC(=O)c3cc(C(C)(C)C)nn3C)sc2C)cc1 | -50.4% | 18.4µM* | 1.0 | 0.2% | ? | 18.7%
C/C(=N/Nc1ccccc1C(=O)O)c1cccs1 | 10µM* | ? | -0.4 | 7.3% | -12.6% | 14.5%
CCn1c(=O)cc(SCC(=O)Nc2ccc(OC)c(OC)c2)c2ccccc21 | -62.0% | 16.4µM* | -4.2 | 1.4% | -26.1% | -4.0%
CCn1c(=NC(=O)CS(=O)(=O)c2ccc(F)cc2)sc2cccc(OC)c21 | -28.4% | 20.6µM* | -5.5 | -0.4% | -1.4% | 2.5%
O=C1CCc2cc(-c3csc(-c4ccc(O)cc4)n3)ccc2N1 | 3.7% | / | / | / | / | /
COc1cccc(NC(=O)c2ccc3c(c2)CCCC3)c1 | 53.0% | ? | 0.2 | 2.4% | -2.9% | ?
Cc1ccc(/C=C/C(=O)c2ccccc(=O)c2O)cc1C | -89.0% | 20.6µM* | 5.9 | 16.5% | ? | 7.9%
CCCOC(=O)c1c(NC(=O)C(C)Sc2nc(-c3ccccc3)cc(C(F)(F)F)n2)sc(C(=O)N(C)C)c1C (configuration not stated) | -46.0% | 20.6µM* | / | 3.4% | -21.7% | /
Cc1ccc(Nc2ncc3c(n2)CC(C)(C)CC3=O)cc1 | 2µM* | ? | 1.2 | 2.8% | -1.4% | 21.0%
COc1ccccc1C(=O)Nc1ccccn1 | 12.3% | / | -1.5 | 11.2µM* | 11.1% | ?
Cc1cccc(OCC(=O)N/N=C/C=C/c2ccco2)c1 | 19.1% | 12.1% | -0.5 | 22.4µM* | -1.2% | 12.6%
COc1cc(Cn2ncc3c4sc(C)cc4n(C)c3c2=O)cc(OC)c1 | / | 16.2% | / | / | -1.4% | /
